Measured values: paper PMC5540273 (PLoS ONE, 2017)

Assays:
Details in all cases: concentration: 1 μM,replicates: in singlicate; n = 1
NIM1 = tested on: T1, NIM1
T1 construct: gene MGC42105

NLK = tested on: NLK
OSR1 = tested on: T2, OSR1
T2 construct: gene OXSR1

PAK1 = tested on: PAK1
PAK2 = tested on: PAK2
PAK3 = tested on: PAK3
PAK4 = tested on: PAK4
PAK6 = tested on: PAK6
PAK7 = tested on: PAK7
PCTK1 = tested on: T3, PCTK1
T3 construct: gene CDK16

PCTK2 = tested on: T4, PCTK2
T4 construct: gene CDK17

PCTK3 = tested on: T5, PCTK3
T5 construct: gene CDK18

PDGFRA = tested on: PDGFRA
PDGFRB = tested on: PDGFRB
PDPK1 = tested on: PDPK1
PFTAIRE2 = tested on: PFTAIRE2
PFTK1 = tested on: T6, PFTK1
T6 construct: gene CDK14

PHKG1 = tested on: PHKG1
PHKG2 = tested on: PHKG2
PIK3C2B = tested on: PIK3C2B
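Also: KINOMEscan kinase panel screen.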

Structure (SMILES): COC(=O)c1cccc(NC(=O)NC2CCN(c3ccnc(NCc4ccc(F)cc4)n3)CC2)c1 [GSK1379860]
- %Inh (NIM1): 15%
- %Inh (NLK): 0%
- %Inh (OSR1): 19%
- %Inh (PAK1): 0%
- %Inh (PAK2): 0%
- %Inh (PAK3): 0%
- %Inh (PAK4): 0%
- %Inh (PAK6): 0%
- %Inh (PAK7): 0%
- %Inh (PCTK1): 8%
- %Inh (PCTK2): 0%
- %Inh (PCTK3): 33%
- %Inh (PDGFRA): 14%
- %Inh (PDGFRB): 7%
- %Inh (PDPK1): 5%
- %Inh (PFTAIRE2): 0%
- %Inh (PFTK1): 7%
- %Inh (PHKG1): 0%
- %Inh (PHKG2): 0%
- %Inh (PIK3C2B): 0%

Structure (SMILES): CNC(=O)c1ccccc1Nc1nc(Nc2cccc(CS(C)(=O)=O)c2)ncc1C.O=CO [GSK1520489]
- %Inh (NIM1): 97.4%
- %Inh (NLK): 39%
- %Inh (OSR1): 28%
- %Inh (PAK1): 64%
- %Inh (PAK2): 52%
- %Inh (PAK3): 97.8%
- %Inh (PAK4): 55%
- %Inh (PAK6): 79%
- %Inh (PAK7): 85%
- %Inh (PCTK1): 6%
- %Inh (PCTK2): 0%
- %Inh (PCTK3): 18%
- %Inh (PDGFRA): 94%
- %Inh (PDGFRB): 99.9%
- %Inh (PDPK1): 49%
- %Inh (PFTAIRE2): 0%
- %Inh (PFTK1): 16%
- %Inh (PHKG1): 63%
- %Inh (PHKG2): 49%
- %Inh (PIK3C2B): 0%

Structure (SMILES): CC(=O)Nc1ccc(-c2cc3ncnc(SCC(=O)O)c3s2)cc1
- %Inh (NIM1): 0%
- %Inh (NLK): 0%
- %Inh (OSR1): 7%
- %Inh (PAK1): 0%
- %Inh (PAK2): 0%
- %Inh (PAK3): 0%
- %Inh (PAK4): 0%
- %Inh (PAK6): 0%
- %Inh (PAK7): 8%
- %Inh (PCTK1): 28%
- %Inh (PCTK2): 0%
- %Inh (PCTK3): 24%
- %Inh (PDGFRA): 64%
- %Inh (PDGFRB): 88%
- %Inh (PDPK1): 0%
- %Inh (PFTAIRE2): 4%
- %Inh (PFTK1): 0%
- %Inh (PHKG1): 21%
- %Inh (PHKG2): 3%
- %Inh (PIK3C2B): 6%

Structure (SMILES): COC(=O)c1cccc(NC(=O)NC2CCN(c3ccnc(Nc4cc(OC)c(OC)c(OC)c4)n3)C2)c1 (stereo not shown) [GSK1379767]
- %Inh (NIM1): 40%
- %Inh (NLK): 32%
- %Inh (OSR1): 0%
- %Inh (PAK1): 10%
- %Inh (PAK2): 0%
- %Inh (PAK3): 18%
- %Inh (PAK4): 5%
- %Inh (PAK6): 0%
- %Inh (PAK7): 18%
- %Inh (PCTK1): 0%
- %Inh (PCTK2): 24%
- %Inh (PCTK3): 0%
- %Inh (PDGFRA): 6%
- %Inh (PDGFRB): 65%
- %Inh (PDPK1): 0%
- %Inh (PFTAIRE2): 0%
- %Inh (PFTK1): 20%
- %Inh (PHKG1): 10%
- %Inh (PHKG2): 2%
- %Inh (PIK3C2B): 0%

Structure (SMILES): Cn1cc(-c2cccc3c(N)c(C(N)=O)nnc23)cn1
- %Inh (NIM1): 9%
- %Inh (NLK): 20%
- %Inh (OSR1): 24%
- %Inh (PAK1): 0%
- %Inh (PAK2): 2%
- %Inh (PAK3): 44%
- %Inh (PAK4): 1%
- %Inh (PAK6): 13%
- %Inh (PAK7): 18%
- %Inh (PCTK1): 6%
- %Inh (PCTK2): 2%
- %Inh (PCTK3): 5%
- %Inh (PDGFRA): 12%
- %Inh (PDGFRB): 10%
- %Inh (PDPK1): 2%
- %Inh (PFTAIRE2): 6%
- %Inh (PFTK1): 0%
- %Inh (PHKG1): 10%
- %Inh (PHKG2): 0%
- %Inh (PIK3C2B): 0%

Structure (SMILES): Cl.c1ccc(Oc2ccc(Nc3ccnc4cc(-c5ccc(CN6CCNCC6)o5)ccc34)cc2)nc1 [GW567142]
- %Inh (NIM1): 0%
- %Inh (NLK): 15%
- %Inh (OSR1): 0%
- %Inh (PAK1): 7%
- %Inh (PAK2): 0%
- %Inh (PAK3): 0%
- %Inh (PAK4): 0%
- %Inh (PAK6): 0%
- %Inh (PAK7): 0%
- %Inh (PCTK1): 1%
- %Inh (PCTK2): 0%
- %Inh (PCTK3): 2%
- %Inh (PDGFRA): 78%
- %Inh (PDGFRB): 98.5%
- %Inh (PDPK1): 0%
- %Inh (PFTAIRE2): 25%
- %Inh (PFTK1): 11%
- %Inh (PHKG1): 0%
- %Inh (PHKG2): 0%
- %Inh (PIK3C2B): 0%

Structure (SMILES): C[C@@H](Oc1cc(-n2cnc3ccc(-c4ccncc4)cc32)sc1C(N)=O)c1ccccc1Cl [GSK483724]
- %Inh (NIM1): 13%
- %Inh (NLK): 49%
- %Inh (OSR1): 11%
- %Inh (PAK1): 8%
- %Inh (PAK2): 29%
- %Inh (PAK3): 21%
- %Inh (PAK4): 44%
- %Inh (PAK6): 13%
- %Inh (PAK7): 10%
- %Inh (PCTK1): 7%
- %Inh (PCTK2): 0%
- %Inh (PCTK3): 47%
- %Inh (PDGFRA): 8%
- %Inh (PDGFRB): 54%
- %Inh (PDPK1): 0%
- %Inh (PFTAIRE2): 22%
- %Inh (PFTK1): 26%
- %Inh (PHKG1): 9%
- %Inh (PHKG2): 0%
- %Inh (PIK3C2B): 88%

Structure (SMILES): COc1cc2c(Nc3ccc(NC(=O)c4ccccc4)cc3)ncnc2cc1OCCCN1CCOCC1 [GSK301329]
- %Inh (NIM1): 16%
- %Inh (NLK): 7%
- %Inh (OSR1): 20%
- %Inh (PAK1): 0%
- %Inh (PAK2): 3%
- %Inh (PAK3): 30%
- %Inh (PAK4): 0%
- %Inh (PAK6): 5%
- %Inh (PAK7): 0%
- %Inh (PCTK1): 3%
- %Inh (PCTK2): 0%
- %Inh (PCTK3): 28%
- %Inh (PDGFRA): 24%
- %Inh (PDGFRB): 55%
- %Inh (PDPK1): 0%
- %Inh (PFTAIRE2): 10%
- %Inh (PFTK1): 12%
- %Inh (PHKG1): 0%
- %Inh (PHKG2): 0%
- %Inh (PIK3C2B): 0%

Structure (SMILES): Cn1ccc2ncnc(Oc3ccc(NC(=O)Nc4cnn(C(C)(C)C)c4)c(Cl)c3)c21
- %Inh (NIM1): 0%
- %Inh (NLK): 38%
- %Inh (OSR1): 6%
- %Inh (PAK1): 13%
- %Inh (PAK2): 34%
- %Inh (PAK3): 45%
- %Inh (PAK4): 5%
- %Inh (PAK6): 19%
- %Inh (PAK7): 0%
- %Inh (PCTK1): 24%
- %Inh (PCTK2): 5%
- %Inh (PCTK3): 0%
- %Inh (PDGFRA): 99.6%
- %Inh (PDGFRB): 100%
- %Inh (PDPK1): 5%
- %Inh (PFTAIRE2): 0%
- %Inh (PFTK1): 0%
- %Inh (PHKG1): 0%
- %Inh (PHKG2): 0%
- %Inh (PIK3C2B): 27%

Structure (SMILES): CCn1c(-c2nonc2N)nc2cncc(CNC3CCNCC3)c21.Cl [SB-747651]
- %Inh (NIM1): 31%
- %Inh (NLK): 18%
- %Inh (OSR1): 4%
- %Inh (PAK1): 0%
- %Inh (PAK2): 51%
- %Inh (PAK3): 45%
- %Inh (PAK4): 0%
- %Inh (PAK6): 2%
- %Inh (PAK7): 0%
- %Inh (PCTK1): 8%
- %Inh (PCTK2): 0%
- %Inh (PCTK3): 0%
- %Inh (PDGFRA): 0%
- %Inh (PDGFRB): 4%
- %Inh (PDPK1): 18%
- %Inh (PFTAIRE2): 14%
- %Inh (PFTK1): 1%
- %Inh (PHKG1): 25%
- %Inh (PHKG2): 0%
- %Inh (PIK3C2B): 0%

Structure (SMILES): O=C(Nc1ccccc1)c1cccc(Oc2ccc3nccn3n2)c1
- %Inh (NIM1): 1%
- %Inh (NLK): 0%
- %Inh (OSR1): 0%
- %Inh (PAK1): 0%
- %Inh (PAK2): 0%
- %Inh (PAK3): 5%
- %Inh (PAK4): 0%
- %Inh (PAK6): 9%
- %Inh (PAK7): 0%
- %Inh (PCTK1): 0%
- %Inh (PCTK2): 0%
- %Inh (PCTK3): 38%
- %Inh (PDGFRA): 66%
- %Inh (PDGFRB): 99.3%
- %Inh (PDPK1): 0%
- %Inh (PFTAIRE2): 0%
- %Inh (PFTK1): 38%
- %Inh (PHKG1): 15%
- %Inh (PHKG2): 0%
- %Inh (PIK3C2B): 0%

Structure (SMILES): O=C(Nc1ccc(Oc2ccc3nc(NC(=O)C4CC4)cn3n2)c(F)c1)c1cccn(-c2ccccc2)c1=O
- %Inh (NIM1): 0%
- %Inh (NLK): 0%
- %Inh (OSR1): 0%
- %Inh (PAK1): 0%
- %Inh (PAK2): 0%
- %Inh (PAK3): 0%
- %Inh (PAK4): 0%
- %Inh (PAK6): 0%
- %Inh (PAK7): 0%
- %Inh (PCTK1): 0%
- %Inh (PCTK2): 5%
- %Inh (PCTK3): 5%
- %Inh (PDGFRA): 96.3%
- %Inh (PDGFRB): 100%
- %Inh (PDPK1): 0%
- %Inh (PFTAIRE2): 0%
- %Inh (PFTK1): 0%
- %Inh (PHKG1): 61%
- %Inh (PHKG2): 0%
- %Inh (PIK3C2B): 0%

Structure (SMILES): CS(=O)(=O)c1cccc(CNc2nc(Nc3ccc4c(c3)[C@@H]3C[C@@H]4CNC3=O)ncc2C(F)(F)F)c1
- %Inh (NIM1): 0%
- %Inh (NLK): 0%
- %Inh (OSR1): 48%
- %Inh (PAK1): 5%
- %Inh (PAK2): 12%
- %Inh (PAK3): 0%
- %Inh (PAK4): 0%
- %Inh (PAK6): 18%
- %Inh (PAK7): 20%
- %Inh (PCTK1): 0%
- %Inh (PCTK2): 0%
- %Inh (PCTK3): 0%
- %Inh (PDGFRA): 9%
- %Inh (PDGFRB): 73%
- %Inh (PDPK1): 0%
- %Inh (PFTAIRE2): 18%
- %Inh (PFTK1): 0%
- %Inh (PHKG1): 0%
- %Inh (PHKG2): 0%
- %Inh (PIK3C2B): 0%

Structure (SMILES): Cl.Nc1n[nH]c2cc(-c3ccccn3)ccc12 [GSK2189892]
- %Inh (NIM1): 0%
- %Inh (NLK): 0%
- %Inh (OSR1): 11%
- %Inh (PAK1): 9%
- %Inh (PAK2): 2%
- %Inh (PAK3): 0%
- %Inh (PAK4): 0%
- %Inh (PAK6): 2%
- %Inh (PAK7): 16%
- %Inh (PCTK1): 0%
- %Inh (PCTK2): 13%
- %Inh (PCTK3): 0%
- %Inh (PDGFRA): 0%
- %Inh (PDGFRB): 16%
- %Inh (PDPK1): 0%
- %Inh (PFTAIRE2): 5%
- %Inh (PFTK1): 6%
- %Inh (PHKG1): 0%
- %Inh (PHKG2): 0%
- %Inh (PIK3C2B): 0%
